Experimental data reported in PubChem BioAssay (NCI).
The panel holds about 79,000 compounds, 15% with a hit somewhere; the sample as a whole holds those more often. Calls of active or inactive are those of the source. Cut-off read from the data, not from the text of the source: active = growth inhibition above about 70%; inactive = the rest.

Tests used:
[1] = NCI Yeast Anticancer Drug Screen. Data for the rad52 strain (AID 147);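 note: 0% = growth of vehicle-treated control cultures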; conditions: S. cerevisiae rad52 mutant growth inhibition, stronger effect = higher value
Summary of the method: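 Compounds are applied to a genetically defined yeast strain lacking normal DNA damage repair, and inhibition of growth is expressed relative to cultures given vehicle only.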

[2] = NCI Yeast Anticancer Drug Screen. Data for the wt1 strain (AID 149);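 note: 0% = growth of vehicle-treated wt1 cultures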; conditions: S. cerevisiae wt1 strain (SPY 50644) growth inhibition, stronger effect = higher value
Summary of the method: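 Growth inhibition read against vehicle controls after compound exposure of the wt1 yeast strain.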

[3] = NCI Yeast Anticancer Drug Screen. Data for the rad50EPP+ strain (AID 151);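 note: 0% = growth of vehicle-treated control cultures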; conditions: S. cerevisiae rad50 mutant strain, stronger effect = higher value
Summary of the method: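 Compounds were applied to the rad50EPP+ yeast strain, which bears a defined DNA repair alteration, and growth inhibition was determined relative to vehicle-treated cultures.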

[4] = NCI Yeast Anticancer Drug Screen. Data for the rad50 strain (AID 155);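 note: 0% = growth of vehicle-only cultures of the same strain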; conditions: S. cerevisiae rad50 strain growth inhibition, stronger effect = higher value
Summary of the method: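 Readout: growth inhibition relative to vehicle-treated cultures. Compound exposure was carried out in a genetically defined yeast strain deficient in DNA damage repair.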

[5] = NCI Yeast Anticancer Drug Screen. Data for the mec2-1 strain (AID 157); conditions: S. cerevisiae mec2-1 strain, stronger effect = higher value
Summary of the method: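 Strain: mec2-1 (DNA repair/cell cycle alteration). Compound exposure, then growth measured; inhibition expressed relative to vehicle.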

[6] = NCI Yeast Anticancer Drug Screen. Data for the rad14 strain (AID 159);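 note: 0% = growth of vehicle-treated control cultures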; conditions: S. cerevisiae rad14 strain growth inhibition, stronger effect = higher value
Summary of the method: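 Growth inhibition vs vehicle controls; genetically altered yeast strain (DNA damage repair defect) treated with test compounds.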

[7] = NCI Yeast Anticancer Drug Screen. Data for the sgs1 mgt1 strain (AID 161);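 note: 0% = growth of cultures given vehicle only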; conditions: S. cerevisiae sgs1 mgt1 strain, stronger effect = higher value
Summary of the method: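 Genetically altered yeast, compound exposure, growth inhibition relative to vehicle.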

[8] = NCI Yeast Anticancer Drug Screen. Data for the cln2 rad14 strain (AID 165);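 note: 0% = growth equal to vehicle treated cultures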; conditions: S. cerevisiae cln2 rad14 strain, stronger effect = higher value
Summary of the method: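 Compounds are applied to the cln2 rad14 yeast strain, and growth is then compared with that of vehicle-treated cultures to give inhibition.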

[9] = NCI Yeast Anticancer Drug Screen. Data for the bub3 strain (AID 167); conditions: S. cerevisiae bub3 mutant strain, stronger effect = higher value
Summary of the method: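 Readout: yeast growth inhibition, expressed relative to vehicle-only wells. The test organism is a mutant strain from a panel with lesions in DNA repair or checkpoint genes.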

[10] = NCI Yeast Anticancer Drug Screen. Data for the mlh1 strain (AID 171);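 note: 0% = growth of vehicle-treated control cultures of the same strain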; conditions: S. cerevisiae mlh1 strain growth inhibition, stronger effect = higher value
Summary of the method: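 Growth of the mutant yeast strain after compound exposure, expressed as inhibition relative to vehicle-only controls.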

[11] = NCI Yeast Anticancer Drug Screen. Data for the sgs1 strain (AID 173);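 note: 0% = growth of vehicle-only control cultures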; conditions: S. cerevisiae sgs1 mutant, stronger effect = higher value
Summary of the method: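 Growth of a yeast strain bearing a defined genetic alteration is measured after compound treatment. Inhibition is expressed relative to vehicle-only controls.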

[12] = NCI Yeast Anticancer Drug Screen. Data for the mlh1 rad18 strain (AID 175); conditions: S. cerevisiae mlh1 rad18 strain growth inhibition, stronger effect = higher value
Summary of the method: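 Read-out is yeast growth inhibition, calculated against vehicle-only controls. The compound was applied to a strain engineered with DNA damage repair alterations.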

[13] = NCI Yeast Anticancer Drug Screen. Data for the CLN2oe strain (AID 163);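 note: 0% = growth of vehicle-only control cultures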; conditions: S. cerevisiae CLN2oe strain, stronger effect = higher value
Summary of the method: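 Growth of a genetically modified yeast strain is measured after compound exposure and compared with cultures given vehicle alone.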

[14] = NCI Yeast Anticancer Drug Screen. Data for the wt2 strain (AID 169);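 note: 0% = growth of vehicle-treated yeast cultures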; conditions: S. cerevisiae wt2 strain growth inhibition, stronger effect = higher value
Summary of the method: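 This strain belongs to a panel of yeast strains with defined genetic alterations in DNA damage repair or cell cycle control. Compounds are applied, and growth inhibition is measured against vehicle-treated cultures.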

[15] = NCI Yeast Anticancer Drug Screen. Data for the rad18 strain (AID 177); conditions: S. cerevisiae rad18 mutant growth inhibition, stronger effect = higher value
Summary of the method: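 Growth of the mutant yeast strain after compound exposure, normalised to vehicle-only cultures.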

[16] = at 5.0 µM (retest, dose inferred, filed as 0.5)
[17] = at 50.0 µM (retest, dose inferred, filed as 5.0)

Measured: growth inhibition

CCCCC(=O)c1c(O)nc2sccn2c1=O
active: [1]; at 33.0 µM 96% | [1]; at 100.0 µM 98% | [2]; at 33.0 µM 94% | [2]; at 100.0 µM 98% | [3]; at 33.0 µM 94% | [3]; at 100.0 µM 95% | [4]; at 11.0 µM 82% | [4]; at 33.0 µM 97% | [4]; [17] 85% | [4]; at 50.0 µM 85.4% | [4]; at 100.0 µM 98% | [5]; at 11.0 µM 82% | [5]; at 33.0 µM 97% | [5]; [17] 88% | [5]; at 50.0 µM 85.3% | [5]; at 100.0 µM 98% | [6]; at 11.0 µM 98% | [6]; at 33.0 µM 98% | [6]; at 100.0 µM 98% | [7]; at 50.0 µM 89.2% | [9]; at 33.0 µM 94% | [9]; [17] 92% | [9]; at 50.0 µM 87.2% | [9]; at 100.0 µM 96% | [10]; at 3.7 µM 74% | [10]; at 11.0 µM 95% | [10]; at 33.0 µM 97% | [10]; at 100.0 µM 98% | [11]; at 11.0 µM 92% | [11]; at 33.0 µM 97% | [11]; at 100.0 µM 98% | [12]; [17] 95% | [12]; at 50.0 µM 83.4%
inactive: [1]; at 1.2 µM 8% | [1]; at 3.7 µM 18% | [1]; at 11.0 µM 64% | [2]; at 1.2 µM 25% | [2]; at 3.7 µM 29% | [2]; at 11.0 µM 52% | [3]; at 1.2 µM 2% | [3]; at 3.7 µM 7% | [3]; at 11.0 µM 58% | [4]; at 1.2 µM 14% | [4]; at 3.7 µM 31% | [4]; [16] 30% | [5]; at 1.2 µM 22% | [5]; at 3.7 µM 17% | [5]; [16] 10% | [6]; at 1.2 µM 22% | [6]; at 3.7 µM 68% | [7]; [16] 5% | [7]; [17] 28% | [8]; [16] 22% | [8]; [17] 37% | [8]; at 50.0 µM 53% | [9]; at 1.2 µM 6% | [9]; at 3.7 µM 11% | [9]; [16] 47% | [9]; at 11.0 µM 62% | [10]; at 1.2 µM 27% | [11]; at 1.2 µM 33% | [11]; at 3.7 µM 55% | [12]; [16] 63%

Clc1nc(C(Cl)Cl)nc2sc3c(c12)CCCC3
active: [4]; [17] 88% | [4]; at 50.0 µM 98.2% | [5]; [17] 80% | [5]; at 50.0 µM 89.3% | [7]; at 50.0 µM 97.7% | [8]; [17] 81% | [8]; at 50.0 µM 78.2% | [9]; [17] 96% | [9]; at 50.0 µM 92.1% | [14]; at 100.0 µM 73% | [11]; at 100.0 µM 78% | [12]; [17] 74% | [12]; at 50.0 µM 96.3%
inactive: [1]; at 1.2 µM 10% | [1]; at 3.7 µM 11% | [1]; at 11.0 µM 14% | [1]; at 33.0 µM 26% | [1]; at 100.0 µM 54% | [2]; at 1.2 µM 2% | [2]; at 3.7 µM 4% | [2]; at 11.0 µM 5% | [2]; at 33.0 µM 21% | [2]; at 100.0 µM 56% | [3]; at 1.2 µM 1% | [3]; at 3.7 µM 0% | [3]; at 11.0 µM 1% | [3]; at 33.0 µM 0% | [3]; at 100.0 µM -2% | [4]; at 1.2 µM 6% | [4]; at 3.7 µM -1% | [4]; [16] 28% | [4]; at 11.0 µM 1% | [4]; at 33.0 µM 31% | [4]; at 100.0 µM 53% | [5]; at 1.2 µM 11% | [5]; at 3.7 µM 9% | [5]; [16] 5% | [5]; at 11.0 µM 15% | [5]; at 33.0 µM 39% | [5]; at 100.0 µM 66% | [7]; [16] 5% | [7]; [17] 26% | [13]; at 1.2 µM 7% | [13]; at 3.7 µM 9% | [13]; at 11.0 µM 12% | [13]; at 33.0 µM 46% | [13]; at 100.0 µM 63% | [8]; [16] 32% | [9]; at 1.2 µM 5% | [9]; at 3.7 µM 3% | [9]; [16] 0% | [9]; at 11.0 µM 8% | [9]; at 33.0 µM 27% | [9]; at 100.0 µM 43% | [14]; at 1.2 µM 3% | [14]; at 3.7 µM 3% | [14]; at 11.0 µM 6% | [14]; at 33.0 µM 36% | [10]; at 1.2 µM 4% | [10]; at 3.7 µM 4% | [10]; at 11.0 µM 7% | [10]; at 33.0 µM 29% | [10]; at 100.0 µM 51% | [11]; at 1.2 µM 7% | [11]; at 3.7 µM 7% | [11]; at 11.0 µM 10% | [11]; at 33.0 µM 51% | [12]; [16] -1% | [15]; at 1.2 µM 12% | [15]; at 3.7 µM 13% | [15]; at 11.0 µM 21% | [15]; at 33.0 µM 35% | [15]; at 100.0 µM 58%

CCOC(=O)C1=C(C)NC(C)=C(C(=O)OCC)C1c1ccccc1Cl
inactive: [1]; at 1.2 µM -25% | [1]; at 3.7 µM -10% | [1]; at 11.0 µM 4% | [1]; at 33.0 µM 42% | [2]; at 1.2 µM -8% | [2]; at 3.7 µM 3% | [2]; at 11.0 µM -6% | [2]; at 33.0 µM 40% | [3]; at 1.2 µM -5% | [3]; at 3.7 µM 13% | [3]; at 11.0 µM 9% | [3]; at 33.0 µM 17% | [3]; at 100.0 µM 26% | [4]; at 1.2 µM 9% | [4]; at 3.7 µM 23% | [4]; [16] 54% | [4]; at 11.0 µM 29% | [4]; at 33.0 µM 48% | [5]; at 1.2 µM 8% | [5]; at 3.7 µM -2% | [5]; [16] 52% | [5]; at 11.0 µM -2% | [5]; at 33.0 µM 51% | [6]; at 1.2 µM -4% | [6]; at 3.7 µM -10% | [6]; at 11.0 µM 10% | [6]; at 33.0 µM 53% | [7]; [16] -15% | [13]; at 1.2 µM -13% | [13]; at 3.7 µM -22% | [13]; at 11.0 µM 38% | [13]; at 33.0 µM 56% | [8]; [16] 43% | [9]; at 1.2 µM 35% | [9]; at 3.7 µM 34% | [9]; [16] 26% | [9]; at 11.0 µM 4% | [9]; at 33.0 µM 62% | [14]; at 1.2 µM 14% | [14]; at 3.7 µM 11% | [14]; at 11.0 µM 20% | [14]; at 33.0 µM 49% | [10]; at 1.2 µM -38% | [10]; at 3.7 µM -31% | [10]; at 11.0 µM -25% | [10]; at 33.0 µM 41% | [11]; at 1.2 µM 26% | [11]; at 3.7 µM 28% | [11]; at 11.0 µM 38% | [11]; at 33.0 µM 67% | [12]; [16] 36% | [15]; at 1.2 µM 2% | [15]; at 3.7 µM 18% | [15]; at 11.0 µM 20% | [15]; at 33.0 µM 50%
active: [1]; at 100.0 µM 93% | [2]; at 100.0 µM 95% | [4]; [17] 100% | [4]; at 50.0 µM 90% | [4]; at 100.0 µM 91% | [5]; [17] 99% | [5]; at 50.0 µM 91.7% | [5]; at 100.0 µM 95% | [6]; at 100.0 µM 93% | [7]; [17] 91% | [13]; at 100.0 µM 94% | [8]; [17] 90% | [9]; [17] 84% | [9]; at 100.0 µM 95% | [14]; at 100.0 µM 96% | [10]; at 100.0 µM 93% | [11]; at 100.0 µM 96% | [12]; [17] 99% | [12]; at 50.0 µM 90.4% | [15]; at 100.0 µM 93%
